# Screens (PubChem BioAssay)
# GRIN3A LBD mod: binders of NR3A ligand-binding domain, primary screen, biophysical, differential scanning fluorimetry, uHTS. AID 1259313, 2017. Tm shift relative to glycine control, % at 25 µM. 2.5% of 340,000 active. NR3A LBD differential scanning fluorimetry, Tm shift; 0% = protein alone, 100% = glycine-bound protein;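 active means melting temperature shift of at least 10% of the positive control shift, at one fixed dose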
# FAS TE block: FAS thioesterase domain inhibitors, primary screen, biochemical, fluorescence intensity, uHTS; 0.67% of 360,000 active; AID 602261, 2012; recombinant FAS-TE, OMFH fluorogenic substrate, fluorescence endpoint; Fatty acid synthase (Homo sapiens), P49327; inhibition, % at 15 µM;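 active means compounds whose normalised, plate-corrected inhibition of enzyme fluorescence in the single-dose primary screen is 50% or more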;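 further: 0% = DMSO with enzyme and 100% = substrate without enzyme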
# ADAM17 inh: ADAM17 inhibitors, primary screen, biochemical, QFRET; 0.83% of 370,000 active; AID 720648, 2013; recombinant ADAM17, EDANS/DABCYL FRET peptide cleavage; Disintegrin and metalloproteinase domain-containing protein 17 (Homo sapiens), P78536; inhibition, % at 6.95 µM;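 active means inhibition above the mean of compounds lying between control limits plus 3 SD, set per campaign, cut at about 8.5% in these data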;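 further: 0% = DMSO-only wells as the low control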
# aDG glyco act: activators of alpha-DG glycosylation, primary screen, uHTS, Pro5-aDG cells, AlphaScreen; activation, % at 10 µM; alpha-DG glycosylation AlphaScreen (IIH6); 0% Pro5, 100% B10-LARGE cell signal; 0.22% of 360,000 active;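 active means activation of at least 8% versus controls, or a plate z-score of at least 8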;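 further: Pro5 are CHO cells carrying HIG-tagged alpha-DG that lacks glycosylation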
# ADAM10 inh: human ADAM10 inhibitors, primary screen, biochemical, QFRET, HTS; inhibition, % at 7 µM; 0.62% of 370,000 active; Disintegrin and metalloproteinase domain-containing protein 10 (Homo sapiens), O14672; recombinant ADAM10, EDANS/DABCYL FRET peptide cleavage, 3 h;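 active means inhibition above a per-campaign cutoff equal to the mean of compounds falling between control-based bounds plus 3 SD, cut at about 20% in these data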;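 further: 0% = DMSO wells while the 100% control is not disclosed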
# Target sequence (O14672 214-748 limits assumed): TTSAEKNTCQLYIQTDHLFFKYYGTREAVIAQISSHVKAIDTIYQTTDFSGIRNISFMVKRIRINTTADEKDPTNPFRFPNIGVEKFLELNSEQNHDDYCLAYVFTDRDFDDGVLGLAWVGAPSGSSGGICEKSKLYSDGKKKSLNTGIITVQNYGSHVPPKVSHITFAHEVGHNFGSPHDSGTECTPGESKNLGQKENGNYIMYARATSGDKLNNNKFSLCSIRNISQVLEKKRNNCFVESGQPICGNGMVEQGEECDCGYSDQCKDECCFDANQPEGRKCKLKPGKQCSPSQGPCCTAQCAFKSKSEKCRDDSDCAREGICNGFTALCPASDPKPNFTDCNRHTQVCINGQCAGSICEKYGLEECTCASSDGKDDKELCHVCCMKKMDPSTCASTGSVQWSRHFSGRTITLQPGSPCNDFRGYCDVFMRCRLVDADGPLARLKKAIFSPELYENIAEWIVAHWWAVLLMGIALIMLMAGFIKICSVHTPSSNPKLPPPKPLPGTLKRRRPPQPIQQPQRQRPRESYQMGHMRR
# FAS-TE conf: FAS thioesterase domain inhibitors, confirmation, biochemical, fluorescence intensity, single concentration | recombinant FAS-TE, OMFH fluorogenic substrate | 45% of 2,300 active | inhibition, % at 15 µM | shares compounds with FAS TE block;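 active means compounds inhibiting the enzyme by at least 50% at 15 µM in any one of the replicates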;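 further: 0% = enzyme with DMSO only and 100% = wells lacking enzyme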
# * = called active by the depositor; / = no result given. Sampled rows, rich in hits. Any-hit rate of the full collection: about 4%.
SMILES,GRIN3A LBD mod,FAS TE block,ADAM17 inh,aDG glyco act,ADAM10 inh,FAS-TE conf
N/C(=N\c1nc2c(c(=O)[nH]1)CCCC2)Nc1ccccc1Sc1ccccc1,-3,51*,-2,0,0,13
CCOC(=O)[C@@H]1[C@H]2COc3cc(OC)ccc3[C@H]2N2C(=O)N(c3cccc(Cl)c3)C(=O)[C@@]12C,0,74*,/,0,/,48*
O=C(/C=C/c1cccs1)N1CCC2(CC1)Oc1ccc(F)cc1C(=O)C21CC(c2ccc(Cl)cc2)=NO1 (configuration not stated),1,62*,-4,0,-6,-5
C/C(=N\N=C1\NC(=O)C(CC(=O)Nc2ccc(Cl)cc2)S1)c1ccco1 (configuration not stated),0,0,3,0,11,/
CCc1ccccc1NC(=O)NNC(=O)CCc1ccccc1,2,0,-3,0,1,/
Cc1cccn2c(=O)c(/C=C(\C#N)S(=O)(=O)c3ccccc3)c(N3CCCCC3)nc12,0,54*,-30,0,-66,5
CN(CCc1ccccc1)C(=O)c1ccc(NC(=O)Cc2ccc(NC(=O)C3CCN(S(=O)(=O)c4cccc([N+](=O)[O-])c4)CC3)cc2)cc1,7,62*,7,0,16,11
CNC(=O)Nc1ccc(C2SCCS2)cc1,2,-4,-3,0,-3,/
O=C(C[C@H]1C[C@H](C(=O)N2CCOCC2)[C@@]2(CCC3CCCC3)c3[nH]c4ccc(Cl)cc4c3CCN2C1=O)NCCc1ccccn1,-3,83*,-4,0,-6,93*
COc1ccc(CN2CC(=O)N3[C@H]4c5ccc(OC)cc5OC[C@@H]4[C@H](c4ccccc4)[C@]3(C)C2=O)cc1,-1,66*,3,0,12,18
Cc1ccc2nc(-c3ccc(SCC(=O)Nc4nc(C)cs4)nc3)[nH]c2c1,10,-14,-6,0,-21,/
COc1ccc(Cl)cc1NC(=O)C(C)Sc1nnc(C2CC2)n1C1CC1 (configuration not stated),0,2,-2,1,-3,/
Cc1ccc(NC(=O)c2cc(S(=O)(=O)N3CCOCC3)cn2C)c(C)c1,-4,-4,-4,0,-10,/
Cc1ccc(S(=O)(=O)Nc2ccccc2C(=O)Nc2nc(-c3ccc(F)cc3)cs2)cc1,31*,56*,-137,1,-226,58*
C[C@@]12C(=O)Nc3cc(Cl)ccc3C(=O)N1[C@H]1c3ccccc3OC[C@@H]1[C@@H]2c1ccccc1,-5,87*,/,0,/,37
COC(=O)C1=C(N)Oc2cc(C)n(CC3CCCO3)c(=O)c2C1c1ccc(Cl)c(Cl)c1 (configuration not stated),-4,10,2,0,6,/
CC(NC(=O)C12CC3CC(CC(C3)C1)C2)C(=O)N/N=C/C1=C(N2CCOCC2)C(=C\c2ccccc2)/CC1 (configuration not stated),-8,71*,0,3,0,9
O=C(c1nn2c(C(F)(F)F)cc(-c3cccs3)nc2c1Cl)N1CCCc2ccccc21,-1,68*,-1,0,-5,-3
O=C(C[C@H]1C[C@H](C(=O)N2CCOCC2)[C@@]2(CCC3CCCC3)c3[nH]c4ccc(Cl)cc4c3CCN2C1=O)NCCN1CCOCC1,0,85*,-4,1,1,76*
CC(C)C(c1nnnn1Cc1ccccc1)N(Cc1ccco1)Cc1cccs1 (configuration not stated),1,20,-2,0,-3,/
O=C(CCc1nnc2ccc(N3CCCCC3)nn12)NCC1CCN(Cc2ccc(F)cc2)CC1,-3,0,-6,0,-22,/
O=C(CC1C(=O)NCCN1Cc1ccoc1)NCc1cccc(OC(F)(F)F)c1 (configuration not stated),-2,-3,-4,0,-1,/
COc1ccc(C/C(N)=N/OC(=O)c2cccc([N+](=O)[O-])c2)cc1,14*,54*,-1,0,8,48*
COCCn1c(=O)[nH]c(=O)c2cc(C(=O)c3cc(Cl)ccc3O)cnc21,-18,0,/,0,/,/
Cc1cnc(NC(=O)c2cc(S(=O)(=O)N(C)C)ccc2N2CCCC2)s1,-7,3,-16,0,-46,/
SMILES,GRIN3A LBD mod,FAS TE block,ADAM17 inh,aDG glyco act,ADAM10 inh,FAS-TE conf
COc1ccc([N+](=O)[O-])cc1NC(=O)c1cn(-c2ccc(Cl)cc2)c(=O)c2ccccc12,1,91*,6,0,1,2
COc1cccc(S(=O)(=O)NCC(=O)Nc2ccc(C(C)(C)C)cc2)c1,-24,-2,5,0,7,/
COc1ccccc1NC(=O)C1CCCN(S(=O)(=O)c2ccc3[nH]c(=O)ccc3c2)C1 (configuration not stated),-1,-2,-2,0,-11,/
Cc1ccc(-c2nnc(COC(=O)c3cc(=O)[nH]c4ccccc34)o2)cc1,-1,66*,-20,0,-55,49*
Cc1nnsc1C(=O)NNC(=O)Nc1ccccc1,0,-1,1,0,7,/
Cn1c(=O)cc(SCC(=O)NCCC2=CCCCC2)c2cc(Cl)ccc21,-5,69*,-3,0,-2,30
CC1(C)CC2CC(C)(CN2S(=O)(=O)c2ccc(C(=O)Nc3ccc(S(=O)(=O)N4CCOCC4)cc3)cc2)C1 (configuration not stated),6,58*,8,2,8,25
Cc1cc(C)cc(NC(=O)CSc2nnc(NC(=O)C3CC3)s2)c1,-3,-1,-2,0,-6,/
